Data published in PubChem BioAssay (NCATS).
Inconclusive results are not listed. The source made the active and inactive calls. Calls follow the shape of the dose curve; as a rule, active = well fitted curve in the direction sought with a large enough effect; inconclusive = small, poorly fitted or top-dose-only effect, or another doubt; inactive = no such curve, though single readings can be large; an effect the other way counts as inactive or inconclusive.

Key:
[1] = Cell Viability - LYMP1-003 - Assay at 40 hr (AID 964); also: series mostly up to about 92 µM; nearly all actives have a fitted effect of over 60% in size
Procedure, shortened: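 This qHTS cytotoxicity screen treats human lymphoblastoid cells (LYMP1-003) with compounds for 40 hr and quantifies cellular ATP via luciferase luminescence.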

[2] = Cell Viability - LYMP2-003 (AID 965);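 also: cells exposed to compounds for 24 h before reading; nearly all actives have a fitted effect of over 50% in size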
Procedure, shortened: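 qHTS, human lymphoblastoid line, 2500 cells/well, complete medium. 24 h drug, 37 C. ATP-based luminescent readout; Hill-fit AC50.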

[3] = Cell Viability - LYMP2-004 (AID 966); also: nearly all actives have a fitted effect of over 65% in size
Procedure, shortened: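 Acute toxicity is scored as a concentration-dependent drop in intracellular ATP, quantified by luciferase luminescence, in human lymphoblastoid cells exposed to compound for 24 hr. AC50 derives from Hill-equation modelling.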

[4] = Cell Viability - LYMP2-005 (AID 967); also: series mostly up to about 92 µM
Procedure, shortened: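 Luciferase-based ATP quantitation served as the viability measure in human lymphoblastoid LYMP2-005 cells exposed to test compounds for 24 h at 37 C in complete culture medium. Potency (AC50) was obtained by fitting concentration-response curves with the Hill equation.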

[5] = Cell Viability - LYMP2-009 (AID 968); also: series mostly up to about 92 µM; nearly all actives have a fitted effect of over 55% in size
[6] = Cell Viability - LYMP2-011 (AID 969); also: nearly all actives have a fitted effect of over 60% in size
Procedure, shortened: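 Acute toxicity is scored as a concentration-dependent drop in intracellular ATP of a human lymphoblastoid line after 24 hr treatment. Values are AC50s modeled with the Hill equation.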

[7] = Cell Viability - LYMP2-013 (AID 970); also: series mostly up to about 92 µM; nearly all actives have a fitted effect of over 55% in size
Procedure, shortened: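 Acute toxicity was measured in human lymphoblastoid cells (2500/well) exposed to compound titrations for 24 hr, with ATP luminescence (CellTiter-Glo) as read-out and AC50 fitted by Hill equation.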

[8] = Cell Viability - LYMP2-015 (AID 971); also: nearly all actives have a fitted effect of over 55% in size
Procedure, shortened: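 Acute toxicity was scored as a concentration-dependent drop in intracellular ATP in lymphoblastoid cells after 24 hr compound exposure in complete medium. Detection used CellTiter-Glo luciferase luminescence.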

[9] = Cell Viability - LYMP2-017 (AID 972); also: series mostly up to about 92 µM; nearly all actives have a fitted effect of over 55% in size
Procedure, shortened: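 Steps: plate 2500 lymphoblastoid cells per well; incubate 5 hr at 37 C; add compound across a concentration series and incubate 24 hr at 37 C; add CellTiter-Glo and read luminescence after 30 min at room temperature; fit Hill curves for AC50.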

[10] = Cell Viability - LYMP2-019 (AID 973); also: nearly all actives have a fitted effect of over 55% in size
Procedure, shortened: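 Cells plated at 2500/well and allowed 5 hr at 37 C before compound addition. After 24 hr incubation, CellTiter-Glo reagent was added, plates sat 30 min at room temperature, and luminescence was recorded.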

[11] = Cell Viability - LYMP2-021 (AID 974)
Procedure, shortened: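 Concentration-response cytotoxicity in a human lymphoblastoid line: 24 hr treatment at 37 C in complete culture medium, tetraoctylammonium bromide as positive control, luminescent ATP quantitation as viability measure.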

[12] = Cell Viability - LYMP2-023 (AID 975)
Procedure, shortened: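 Concentration-dependent drop in intracellular ATP measures acute cytotoxicity in a human lymphoblastoid line treated for 24 hours in complete culture medium. AC50 values are taken from Hill-equation fits of qHTS data.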

[13] = Cell Viability - LYMP2-025 (AID 976); also: series mostly up to about 92 µM
Procedure, shortened: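 In qHTS format, LYMP2-025 lymphoblastoid cells in complete culture medium received compound for 24 hr; ATP-based CellTiter-Glo signal gave viability, with AC50 derived by Hill equation.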

[14] = Cell Viability - LYMP2-002 (AID 977);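 also: series mostly up to about 92 µM; compound exposure lasted 24 h at 37 °C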
Procedure, shortened: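 Cytotoxicity is scored as concentration-dependent loss of cellular ATP in a human lymphoblastoid line after 24 hr compound treatment at 37 C. AC50 is obtained by modelling concentration-response data with the Hill equation.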

[15] = Cell Viability - LYMP2-006 (AID 978); also: series mostly up to about 92 µM; nearly all actives have a fitted effect of over 60% in size
Procedure, shortened: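 In this cytotoxicity screen, the human lymphoblastoid line grew in complete medium with test compounds for 24 hr at 37 C. Cellular ATP served as the viability signal.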

[16] = Cell Viability - LYMP2-007 (AID 979);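 also: cells exposed to compound for 24 h before reading; nearly all actives have a fitted effect of over 60% in size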
Procedure, shortened: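 Acute toxicity is scored as a concentration-dependent fall in intracellular ATP in human lymphoblastoid cells treated 24 hr at 37 C, measured by luciferase luminescence; Hill-equation modelling yields AC50.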

[17] = Cell Viability - LYMP2-008 (AID 980); also: nearly all actives have a fitted effect of over 60% in size
Procedure, shortened: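 Acute cytotoxicity is scored as concentration-dependent loss of cellular ATP in a human lymphoblastoid line after 24 hr treatment at 37 C. ATP is quantified by luciferase luminescence.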

[18] = Cell Viability - LYMP2-010 (AID 981); also: nearly all actives have a fitted effect of over 55% in size
Procedure, shortened: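 Acute toxicity is scored as a concentration-dependent loss of cellular ATP in human lymphoblastoid cells after 24 hr compound exposure in complete medium. Tetraoctylammonium bromide is the positive control.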

[19] = Cell Viability - LYMP2-012 (AID 982)
[20] = Cell Viability - LYMP2-014 (AID 983); also: series mostly up to about 92 µM; nearly all actives have a fitted effect of over 50% in size
Procedure, shortened: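 Decrease in intracellular ATP after 24 hr treatment at 37 C, measured by luciferase luminescence, indicated cytotoxicity. Concentration-response data were fitted with the standard Hill equation to give AC50.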

Measured: outcome

CN(C)CCOC(c1ccccc1)c1ccccc1 (tested in a mixture with another compound)
inactive: all assays above
